# Where two headings read alike, the source gives them in different places.
# Key:
# ERN1 = details: read-out: apparent Kd, n = 1
# GAK = details: read-out: apparent Kd, n = 1
substance,measurement,setting,value
Lestaurtinib,potency estimated from few doses,"ERN1; compound concentrations:100 nM and 1000 nM (sheet 'Lestaurtinib' of Supplementary Table 1),run:Lestaurtinib_02765_R2,Plate:MR026",84.8 nM
same,potency estimated from few doses,"ERN1; compound concentrations:100 nM and 1000 nM (sheet 'Lestaurtinib' of Supplementary Table 1),run:Lestaurtinib_02765_R3,Plate:MR026",113 nM
same,potency estimated from few doses,"ERN1; compound concentrations:100 nM and 1000 nM (sheet 'Lestaurtinib' of Supplementary Table 1),run:Lestaurtinib_02766_R1,Plate:MR027",29.6 nM
same,potency estimated from few doses,"ERN1; compound concentrations:100 nM and 1000 nM (sheet 'Lestaurtinib' of Supplementary Table 1),run:Lestaurtinib_02766_R2,Plate:MR027",54.9 nM
same,potency estimated from few doses,"ERN1; compound concentrations:100 nM and 1000 nM (sheet 'Lestaurtinib' of Supplementary Table 1),run:Lestaurtinib_02766_R3,Plate:MR027",73.5 nM
same,potency estimated from few doses,"ERN1; compound concentrations:100 nM and 1000 nM (sheet 'Lestaurtinib' of Supplementary Table 1),run:Lestaurtinib_02768_R1,Plate:MR028",51.4 nM
same,potency estimated from few doses,"ERN1; compound concentrations:100 nM and 1000 nM (sheet 'Lestaurtinib' of Supplementary Table 1),run:Lestaurtinib_02768_R2,Plate:MR028",55.4 nM
same,potency estimated from few doses,"ERN1; compound concentrations:100 nM and 1000 nM (sheet 'Lestaurtinib' of Supplementary Table 1),run:Lestaurtinib_02795_R2,Plate:MR022",59.6 nM
same,potency estimated from few doses,"ERN1; compound concentrations:100 nM and 1000 nM (sheet 'Lestaurtinib' of Supplementary Table 1),run:Lestaurtinib_02802_R1,Plate:MR029",60.8 nM
same,potency estimated from few doses,"ERN1; compound concentrations:100 nM and 1000 nM (sheet 'Lestaurtinib' of Supplementary Table 1),run:Lestaurtinib_02802_R3,Plate:MR029",176 nM
same,potency estimated from few doses,"ERN1; compound concentrations:100 nM and 1000 nM (sheet 'Lestaurtinib' of Supplementary Table 1),run:Lestaurtinib_02896_R3,Plate:MR030",48.9 nM
same,potency estimated from few doses,"ERN1; compound concentrations:100 nM and 1000 nM (sheet 'Lestaurtinib' of Supplementary Table 1),run:Lestaurtinib_03172_R2,Plate:MR031",68.4 nM
same,potency estimated from few doses,"ERN1; compound concentrations:100 nM and 1000 nM (sheet 'Lestaurtinib' of Supplementary Table 1),run:Lestaurtinib_03172_R3,Plate:MR031",71.8 nM
same,potency estimated from few doses,"GAK; compound concentrations:100 nM and 1000 nM (sheet 'Lestaurtinib' of Supplementary Table 1),run:Lestaurtinib_02339_R1,Plate:MR001",681 nM
same,potency estimated from few doses,"GAK; compound concentrations:100 nM and 1000 nM (sheet 'Lestaurtinib' of Supplementary Table 1),run:Lestaurtinib_02339_R2,Plate:MR001",515 nM
same,potency estimated from few doses,"GAK; compound concentrations:100 nM and 1000 nM (sheet 'Lestaurtinib' of Supplementary Table 1),run:Lestaurtinib_02339_R3,Plate:MR001",744 nM
same,potency estimated from few doses,"GAK; compound concentrations:100 nM and 1000 nM (sheet 'Lestaurtinib' of Supplementary Table 1),run:Lestaurtinib_02364_R2,Plate:MR002",838 nM
same,potency estimated from few doses,"GAK; compound concentrations:100 nM and 1000 nM (sheet 'Lestaurtinib' of Supplementary Table 1),run:Lestaurtinib_02364_R3,Plate:MR002",670 nM
same,potency estimated from few doses,"GAK; compound concentrations:100 nM and 1000 nM (sheet 'Lestaurtinib' of Supplementary Table 1),run:Lestaurtinib_02367_R1,Plate:MR003",703 nM
same,potency estimated from few doses,"GAK; compound concentrations:100 nM and 1000 nM (sheet 'Lestaurtinib' of Supplementary Table 1),run:Lestaurtinib_02367_R2,Plate:MR003",797 nM
same,potency estimated from few doses,"GAK; compound concentrations:100 nM and 1000 nM (sheet 'Lestaurtinib' of Supplementary Table 1),run:Lestaurtinib_02367_R3,Plate:MR003",731 nM
same,potency estimated from few doses,"GAK; compound concentrations:100 nM and 1000 nM (sheet 'Lestaurtinib' of Supplementary Table 1),run:Lestaurtinib_02381_R2,Plate:MR004",635 nM
same,potency estimated from few doses,"GAK; compound concentrations:100 nM and 1000 nM (sheet 'Lestaurtinib' of Supplementary Table 1),run:Lestaurtinib_02407_R1,Plate:MR005",718 nM
same,potency estimated from few doses,"GAK; compound concentrations:100 nM and 1000 nM (sheet 'Lestaurtinib' of Supplementary Table 1),run:Lestaurtinib_02407_R2,Plate:MR005",809 nM
same,potency estimated from few doses,"GAK; compound concentrations:100 nM and 1000 nM (sheet 'Lestaurtinib' of Supplementary Table 1),run:Lestaurtinib_02407_R3,Plate:MR005",702 nM
same,potency estimated from few doses,"GAK; compound concentrations:100 nM and 1000 nM (sheet 'Lestaurtinib' of Supplementary Table 1),run:Lestaurtinib_02422_R1,Plate:MR006",425 nM
same,potency estimated from few doses,"GAK; compound concentrations:100 nM and 1000 nM (sheet 'Lestaurtinib' of Supplementary Table 1),run:Lestaurtinib_02422_R2,Plate:MR006",9.54 nM
same,potency estimated from few doses,"GAK; compound concentrations:100 nM and 1000 nM (sheet 'Lestaurtinib' of Supplementary Table 1),run:Lestaurtinib_02422_R3,Plate:MR006",725 nM
same,potency estimated from few doses,"GAK; compound concentrations:100 nM and 1000 nM (sheet 'Lestaurtinib' of Supplementary Table 1),run:Lestaurtinib_02437_R1,Plate:MR007",654 nM
same,potency estimated from few doses,"GAK; compound concentrations:100 nM and 1000 nM (sheet 'Lestaurtinib' of Supplementary Table 1),run:Lestaurtinib_02437_R2,Plate:MR007",698 nM
same,potency estimated from few doses,"GAK; compound concentrations:100 nM and 1000 nM (sheet 'Lestaurtinib' of Supplementary Table 1),run:Lestaurtinib_02437_R3,Plate:MR007",58.5 nM
same,potency estimated from few doses,"GAK; compound concentrations:100 nM and 1000 nM (sheet 'Lestaurtinib' of Supplementary Table 1),run:Lestaurtinib_02438_R1,Plate:MR008",700 nM
same,potency estimated from few doses,"GAK; compound concentrations:100 nM and 1000 nM (sheet 'Lestaurtinib' of Supplementary Table 1),run:Lestaurtinib_02438_R2,Plate:MR008",667 nM
same,potency estimated from few doses,"GAK; compound concentrations:100 nM and 1000 nM (sheet 'Lestaurtinib' of Supplementary Table 1),run:Lestaurtinib_02438_R3,Plate:MR008",750 nM
same,potency estimated from few doses,"GAK; compound concentrations:100 nM and 1000 nM (sheet 'Lestaurtinib' of Supplementary Table 1),run:Lestaurtinib_02473_R3,Plate:MR010",59.2 nM
same,potency estimated from few doses,"GAK; compound concentrations:100 nM and 1000 nM (sheet 'Lestaurtinib' of Supplementary Table 1),run:Lestaurtinib_02482_R1,Plate:MR011",870 nM
same,potency estimated from few doses,"GAK; compound concentrations:100 nM and 1000 nM (sheet 'Lestaurtinib' of Supplementary Table 1),run:Lestaurtinib_02482_R2,Plate:MR011",804 nM
same,potency estimated from few doses,"GAK; compound concentrations:100 nM and 1000 nM (sheet 'Lestaurtinib' of Supplementary Table 1),run:Lestaurtinib_02482_R3,Plate:MR011",707 nM
same,potency estimated from few doses,"GAK; compound concentrations:100 nM and 1000 nM (sheet 'Lestaurtinib' of Supplementary Table 1),run:Lestaurtinib_02487_R2,Plate:MR012",783 nM
same,potency estimated from few doses,"GAK; compound concentrations:100 nM and 1000 nM (sheet 'Lestaurtinib' of Supplementary Table 1),run:Lestaurtinib_02496_R1,Plate:MR013",552 nM
same,potency estimated from few doses,"GAK; compound concentrations:100 nM and 1000 nM (sheet 'Lestaurtinib' of Supplementary Table 1),run:Lestaurtinib_02496_R2,Plate:MR013",507 nM
same,potency estimated from few doses,"GAK; compound concentrations:100 nM and 1000 nM (sheet 'Lestaurtinib' of Supplementary Table 1),run:Lestaurtinib_02496_R3,Plate:MR013",639 nM
